Data on 7 compounds can be found in ChEMBL document CHEMBL1961873, “Compounds: GSK PKIS; Assays: Nanosyn kinase panel” (2012).

The target in test [1] is Rho-associated protein kinase 1 (Homo sapiens) (UniProt Q13464). The following applies: at 1 µM.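 Also: reported values are mean percent inhibition of ROCK1.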
The target of test [2] is Rho-associated protein kinase 2 (Homo sapiens) (UniProt O75116). The note with it: at 0.1 µM.
Test [3] has the same target. The note with it: at 1 µM.
Test [4] deals with Ribosomal protein S6 kinase alpha-1 (Homo sapiens) (UniProt Q15418). The note with it: at 0.1 µM.
For test [5] the target is unchanged. The note with it: at 1 µM.
The target in test [6] is Ribosomal protein S6 kinase alpha-3 (Homo sapiens) (UniProt P51812). The note with it: at 0.1 µM.
The target is the same in test [7]. The note with it: at 1 µM.
For test [8], the target named is Ribosomal protein S6 kinase alpha-2 (Homo sapiens) (UniProt Q15349). The following applies: at 0.1 µM.
The target is the same in test [9]. The note with it: at 1 µM.
Test [10] concerns the target Ribosomal protein S6 kinase alpha-6 (Homo sapiens) (UniProt Q9UK32). The note with it: at 0.1 µM.
For test [11] the target is unchanged. The following applies: at 1 µM.
Test [12] has as its target T1, Serine/threonine-protein kinase Sgk1 (Homo sapiens) (UniProt O00141).
T1 sequence (whole entry): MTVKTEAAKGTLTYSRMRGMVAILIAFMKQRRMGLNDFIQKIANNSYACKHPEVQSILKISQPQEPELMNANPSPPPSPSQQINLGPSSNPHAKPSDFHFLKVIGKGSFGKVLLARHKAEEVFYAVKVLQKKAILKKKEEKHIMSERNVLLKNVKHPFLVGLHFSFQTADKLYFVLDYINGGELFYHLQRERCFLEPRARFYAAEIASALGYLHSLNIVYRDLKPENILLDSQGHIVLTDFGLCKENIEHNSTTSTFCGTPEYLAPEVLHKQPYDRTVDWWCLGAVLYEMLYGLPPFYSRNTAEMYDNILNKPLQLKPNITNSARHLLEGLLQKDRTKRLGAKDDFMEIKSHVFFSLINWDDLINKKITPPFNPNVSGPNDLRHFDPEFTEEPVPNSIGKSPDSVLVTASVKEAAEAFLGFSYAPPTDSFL
The following applies: at 0.1 µM.

Test [13] addresses T1, Serine/threonine-protein kinase Sgk1 (Homo sapiens). The following applies: at 1 µM.
In test [14] the target is T2, Serine/threonine-protein kinase Sgk2 (Homo sapiens) (UniProt Q9HBY8).
T2 sequence (whole entry): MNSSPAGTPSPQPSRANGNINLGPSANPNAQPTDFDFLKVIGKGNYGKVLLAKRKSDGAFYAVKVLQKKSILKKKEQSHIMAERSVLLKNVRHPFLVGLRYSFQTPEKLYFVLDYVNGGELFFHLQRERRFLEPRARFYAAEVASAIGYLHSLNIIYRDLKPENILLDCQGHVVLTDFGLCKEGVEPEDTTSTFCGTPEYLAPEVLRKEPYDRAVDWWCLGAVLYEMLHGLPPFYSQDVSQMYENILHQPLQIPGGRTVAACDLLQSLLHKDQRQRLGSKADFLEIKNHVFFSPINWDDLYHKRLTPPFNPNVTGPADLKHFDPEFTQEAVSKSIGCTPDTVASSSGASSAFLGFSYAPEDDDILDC
The following applies: at 0.1 µM.

In test [15] the target is T2, Serine/threonine-protein kinase Sgk2 (Homo sapiens). The following applies: at 1 µM.
The target in test [16] is T3, Serine/threonine-protein kinase Sgk3 (Homo sapiens) (UniProt Q96BR1).
T3 sequence (whole entry): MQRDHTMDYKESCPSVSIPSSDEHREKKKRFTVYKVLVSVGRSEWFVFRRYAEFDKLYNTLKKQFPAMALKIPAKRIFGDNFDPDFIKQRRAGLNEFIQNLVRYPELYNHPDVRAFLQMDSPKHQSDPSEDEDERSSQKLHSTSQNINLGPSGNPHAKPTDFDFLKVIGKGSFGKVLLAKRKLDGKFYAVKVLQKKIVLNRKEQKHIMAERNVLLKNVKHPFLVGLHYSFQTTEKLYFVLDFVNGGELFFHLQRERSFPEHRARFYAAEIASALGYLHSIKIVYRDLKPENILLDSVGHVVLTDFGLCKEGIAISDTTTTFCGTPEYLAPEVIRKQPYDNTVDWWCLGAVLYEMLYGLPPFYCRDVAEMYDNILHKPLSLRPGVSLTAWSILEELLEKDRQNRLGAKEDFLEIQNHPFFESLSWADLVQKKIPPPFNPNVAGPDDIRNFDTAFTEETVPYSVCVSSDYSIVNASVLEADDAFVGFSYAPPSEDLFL
The following applies: at 0.1 µM.

The target in test [17] is T3, Serine/threonine-protein kinase Sgk3 (Homo sapiens). The following applies: at 1 µM.
The target of test [18] is 5'-AMP-activated protein kinase catalytic subunit alpha-1 (Homo sapiens) (UniProt Q13131). The note with it: at 0.1 µM.
For test [19] the target is unchanged. The following applies: at 1 µM.
In test [20] the target is 5'-AMP-activated protein kinase catalytic subunit alpha-2 (Homo sapiens) (UniProt P54646). The note with it: at 0.1 µM.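 Also: mean inhibition measured on the AMPK complex of alpha2, beta1 and gamma1 subunits.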

Chain of Ribosomal protein S6 kinase alpha-2 (Homo sapiens) (Q15349 whole entry): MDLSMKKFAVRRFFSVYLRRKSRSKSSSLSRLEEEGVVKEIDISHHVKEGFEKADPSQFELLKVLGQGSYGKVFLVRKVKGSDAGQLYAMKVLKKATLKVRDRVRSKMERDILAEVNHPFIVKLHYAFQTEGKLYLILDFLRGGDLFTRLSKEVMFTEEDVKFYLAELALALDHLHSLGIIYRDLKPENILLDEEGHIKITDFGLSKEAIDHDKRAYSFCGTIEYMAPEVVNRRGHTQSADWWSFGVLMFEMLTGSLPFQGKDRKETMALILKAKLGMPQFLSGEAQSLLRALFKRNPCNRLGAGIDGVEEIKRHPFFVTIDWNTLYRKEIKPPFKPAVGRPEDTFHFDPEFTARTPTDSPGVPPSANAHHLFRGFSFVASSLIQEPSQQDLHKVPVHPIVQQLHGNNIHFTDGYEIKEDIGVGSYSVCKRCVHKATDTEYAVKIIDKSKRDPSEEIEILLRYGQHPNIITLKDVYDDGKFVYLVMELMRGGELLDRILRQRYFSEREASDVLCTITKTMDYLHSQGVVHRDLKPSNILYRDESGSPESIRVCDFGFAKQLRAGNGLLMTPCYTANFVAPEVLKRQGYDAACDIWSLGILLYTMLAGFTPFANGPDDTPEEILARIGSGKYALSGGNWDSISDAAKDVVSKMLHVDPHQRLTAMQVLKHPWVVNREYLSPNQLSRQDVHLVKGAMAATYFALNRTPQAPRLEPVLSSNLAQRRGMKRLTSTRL
Chain of Ribosomal protein S6 kinase alpha-3 (Homo sapiens) (P51812 whole entry): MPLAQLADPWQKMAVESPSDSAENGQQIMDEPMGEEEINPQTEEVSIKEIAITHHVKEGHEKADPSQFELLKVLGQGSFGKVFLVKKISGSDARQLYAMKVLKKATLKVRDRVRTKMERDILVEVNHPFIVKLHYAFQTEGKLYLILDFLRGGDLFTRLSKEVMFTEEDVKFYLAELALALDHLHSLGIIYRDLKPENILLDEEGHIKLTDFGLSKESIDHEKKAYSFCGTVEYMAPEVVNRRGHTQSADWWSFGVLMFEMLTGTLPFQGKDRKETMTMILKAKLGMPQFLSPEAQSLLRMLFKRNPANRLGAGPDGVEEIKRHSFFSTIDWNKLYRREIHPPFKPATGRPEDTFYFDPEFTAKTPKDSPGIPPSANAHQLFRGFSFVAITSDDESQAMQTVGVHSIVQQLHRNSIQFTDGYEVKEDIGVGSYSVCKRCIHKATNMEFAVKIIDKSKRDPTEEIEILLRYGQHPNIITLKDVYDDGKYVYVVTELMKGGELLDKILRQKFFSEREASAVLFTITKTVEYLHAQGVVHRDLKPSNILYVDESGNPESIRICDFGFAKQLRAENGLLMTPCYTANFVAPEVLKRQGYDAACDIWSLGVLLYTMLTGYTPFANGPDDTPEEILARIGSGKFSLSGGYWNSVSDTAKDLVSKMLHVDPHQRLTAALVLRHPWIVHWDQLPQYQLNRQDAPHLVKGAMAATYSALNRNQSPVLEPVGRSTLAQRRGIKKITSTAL
Chain of Rho-associated protein kinase 1 (Homo sapiens) (Q13464 2-1354 limits assumed): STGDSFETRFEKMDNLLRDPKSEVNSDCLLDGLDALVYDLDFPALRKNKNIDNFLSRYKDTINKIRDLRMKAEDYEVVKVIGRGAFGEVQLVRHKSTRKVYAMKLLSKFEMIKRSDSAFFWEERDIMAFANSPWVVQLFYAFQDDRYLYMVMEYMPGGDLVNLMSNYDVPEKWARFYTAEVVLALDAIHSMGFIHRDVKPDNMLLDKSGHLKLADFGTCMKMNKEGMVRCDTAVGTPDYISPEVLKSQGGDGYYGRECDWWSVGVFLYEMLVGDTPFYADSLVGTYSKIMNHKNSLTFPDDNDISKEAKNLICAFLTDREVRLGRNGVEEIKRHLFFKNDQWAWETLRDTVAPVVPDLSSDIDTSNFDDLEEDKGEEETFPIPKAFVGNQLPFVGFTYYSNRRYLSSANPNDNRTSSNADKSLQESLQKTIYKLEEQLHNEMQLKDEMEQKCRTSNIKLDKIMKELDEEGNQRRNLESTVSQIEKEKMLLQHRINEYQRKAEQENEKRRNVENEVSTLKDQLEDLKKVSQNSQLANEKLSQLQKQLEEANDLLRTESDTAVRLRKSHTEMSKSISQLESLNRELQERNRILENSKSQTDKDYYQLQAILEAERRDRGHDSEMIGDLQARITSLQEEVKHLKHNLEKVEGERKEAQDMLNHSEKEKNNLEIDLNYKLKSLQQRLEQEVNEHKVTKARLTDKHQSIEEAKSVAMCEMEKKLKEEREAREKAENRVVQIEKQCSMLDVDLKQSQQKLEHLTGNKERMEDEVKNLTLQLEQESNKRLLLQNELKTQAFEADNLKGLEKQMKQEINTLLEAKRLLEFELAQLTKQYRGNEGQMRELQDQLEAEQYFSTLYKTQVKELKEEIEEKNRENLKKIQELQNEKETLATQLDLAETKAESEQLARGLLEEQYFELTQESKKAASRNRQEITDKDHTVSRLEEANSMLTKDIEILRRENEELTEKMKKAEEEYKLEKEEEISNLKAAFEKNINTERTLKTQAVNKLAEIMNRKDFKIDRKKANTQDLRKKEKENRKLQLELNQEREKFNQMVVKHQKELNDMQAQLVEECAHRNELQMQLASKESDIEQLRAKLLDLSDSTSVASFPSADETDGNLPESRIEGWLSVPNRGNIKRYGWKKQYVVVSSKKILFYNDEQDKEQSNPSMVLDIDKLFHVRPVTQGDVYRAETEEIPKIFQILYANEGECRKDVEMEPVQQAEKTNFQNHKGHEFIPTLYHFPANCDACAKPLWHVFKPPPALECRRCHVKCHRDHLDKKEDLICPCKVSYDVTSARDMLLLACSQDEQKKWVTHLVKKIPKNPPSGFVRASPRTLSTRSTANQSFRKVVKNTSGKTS
Chain of Ribosomal protein S6 kinase alpha-6 (Homo sapiens) (Q9UK32 whole entry): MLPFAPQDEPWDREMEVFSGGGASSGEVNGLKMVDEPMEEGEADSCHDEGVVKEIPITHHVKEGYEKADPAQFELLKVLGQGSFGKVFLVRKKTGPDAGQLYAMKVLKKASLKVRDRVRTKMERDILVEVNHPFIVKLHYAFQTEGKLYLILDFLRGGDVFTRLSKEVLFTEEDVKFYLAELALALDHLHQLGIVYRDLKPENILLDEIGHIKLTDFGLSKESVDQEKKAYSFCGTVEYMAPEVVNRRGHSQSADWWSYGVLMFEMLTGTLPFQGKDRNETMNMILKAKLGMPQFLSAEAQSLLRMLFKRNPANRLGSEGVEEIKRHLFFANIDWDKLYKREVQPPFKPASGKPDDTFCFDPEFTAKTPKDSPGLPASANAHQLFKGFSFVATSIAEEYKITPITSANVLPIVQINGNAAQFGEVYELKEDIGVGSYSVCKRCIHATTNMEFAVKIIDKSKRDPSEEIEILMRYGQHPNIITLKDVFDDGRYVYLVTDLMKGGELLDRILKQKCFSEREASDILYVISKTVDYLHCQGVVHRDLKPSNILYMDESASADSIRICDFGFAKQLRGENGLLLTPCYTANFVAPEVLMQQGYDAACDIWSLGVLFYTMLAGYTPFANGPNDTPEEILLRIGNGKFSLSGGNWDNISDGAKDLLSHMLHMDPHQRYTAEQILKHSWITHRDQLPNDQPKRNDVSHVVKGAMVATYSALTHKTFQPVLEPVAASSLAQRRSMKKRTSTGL
Chain of Ribosomal protein S6 kinase alpha-1 (Homo sapiens) (Q15418 whole entry): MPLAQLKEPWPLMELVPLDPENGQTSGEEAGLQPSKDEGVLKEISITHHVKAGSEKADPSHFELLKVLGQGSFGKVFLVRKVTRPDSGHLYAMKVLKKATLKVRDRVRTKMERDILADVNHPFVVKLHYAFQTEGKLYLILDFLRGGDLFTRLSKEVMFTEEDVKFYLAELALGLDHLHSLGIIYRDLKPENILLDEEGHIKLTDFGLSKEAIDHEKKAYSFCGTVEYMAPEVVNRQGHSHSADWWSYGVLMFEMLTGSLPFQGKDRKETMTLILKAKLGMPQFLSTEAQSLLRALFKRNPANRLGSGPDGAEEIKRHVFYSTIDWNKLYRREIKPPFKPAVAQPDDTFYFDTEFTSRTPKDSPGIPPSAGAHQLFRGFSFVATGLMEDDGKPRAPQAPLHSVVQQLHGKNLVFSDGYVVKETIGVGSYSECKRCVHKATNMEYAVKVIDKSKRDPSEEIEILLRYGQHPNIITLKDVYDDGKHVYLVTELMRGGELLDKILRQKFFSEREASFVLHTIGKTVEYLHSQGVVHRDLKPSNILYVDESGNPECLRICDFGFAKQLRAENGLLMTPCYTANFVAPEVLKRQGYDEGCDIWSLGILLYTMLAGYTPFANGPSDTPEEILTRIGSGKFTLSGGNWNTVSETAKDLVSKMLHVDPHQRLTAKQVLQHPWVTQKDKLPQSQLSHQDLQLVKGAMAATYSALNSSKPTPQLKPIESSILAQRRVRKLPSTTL
Chain of 5'-AMP-activated protein kinase catalytic subunit alpha-1 (Homo sapiens) (Q13131 whole entry, looked up): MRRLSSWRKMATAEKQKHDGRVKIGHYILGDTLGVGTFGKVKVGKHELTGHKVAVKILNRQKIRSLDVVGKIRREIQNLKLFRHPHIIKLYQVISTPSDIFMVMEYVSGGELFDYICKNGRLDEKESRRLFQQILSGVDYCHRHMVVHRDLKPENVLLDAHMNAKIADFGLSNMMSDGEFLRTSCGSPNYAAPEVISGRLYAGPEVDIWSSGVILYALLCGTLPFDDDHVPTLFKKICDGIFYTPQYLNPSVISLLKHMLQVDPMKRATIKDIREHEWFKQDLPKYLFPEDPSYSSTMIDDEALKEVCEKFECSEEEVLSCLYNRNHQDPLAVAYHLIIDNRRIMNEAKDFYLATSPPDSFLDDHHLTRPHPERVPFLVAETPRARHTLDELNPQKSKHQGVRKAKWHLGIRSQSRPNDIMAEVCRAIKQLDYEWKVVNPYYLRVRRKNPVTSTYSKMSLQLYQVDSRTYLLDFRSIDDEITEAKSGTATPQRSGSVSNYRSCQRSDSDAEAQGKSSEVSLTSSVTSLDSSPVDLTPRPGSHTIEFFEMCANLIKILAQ

On to `O=C1NC(=O)C(N2CCc3ccccc32)=C1c1ccc(Cl)cc1`, for which the inhibition (commonly the change of the read-out against control, counted positive when it falls) in [1] worked out at 2.06%; in [2], 2.69%; in [3] it was 1.72%; in test [4] it was 1.94%; in [5], 0.4%; in [6], 2.23%. The inhibition in [7] came out at 1.24%; in test [8] it was 2.52%; in test [9] it was 2.25%; in test [10], 2.11%; in [11], 1.19%; in test [12] it was 2.14%. Also, the inhibition was determined as 2.97% in test [13]; 2.07% in test [14]; 1.86% in [15]; 3.22% in [16]; 3% in [17]; 0.74% in test [18]. The inhibition turned out to be 4.36% in test [19] and 4.52% in [20].

Regarding `COc1ccc(-c2ccncc2)cc1C(N)=O`, the inhibition in [1] is 4.76%; in test [2], 3.14%; in [3], 6.03%; in [4] it was 2.42%; in test [5] it was 4.51%; in test [6] it was 1.67%. Besides, the inhibition was found to be 4.1% in test [7]; 3.52% in test [8]; 5.01% in test [9]; 2.25% in [10]; 3.03% in test [11]; 2.81% in test [12]. In addition, the inhibition in [13] came out at 3.03%; in [14] it was 2.33%; in [15], 1.26%; in test [16], 2.05%; in test [17] it was 6.23%; in [18], 2.82%. Also, the inhibition in test [19] was found to be 5.78%; in [20], 7.48%.

For the compound `CCN1CCC(CC(=O)Nc2n[nH]c3nc(-c4cccs4)c(Br)cc23)CC1`, the inhibition in test [1] is -0.45%; in test [2] it was -0.91%; in test [3], 0.3%; in test [4], -1.31%; in test [5], -0.49%; in [6], -0.78%. Also, the inhibition in [7] is -0.3%; in [8], -1.79%; in test [9], 0.38%; in [10], -1.6%; in test [11] it was 1.64%; in test [12] it was -1.12%. Moreover, the inhibition is -1.95% in test [13]; -5.07% in [14]; -0.81% in test [15]; -2.7% in test [16]; -2.06% in test [17]; -0.96% in [18]. Further, the inhibition in test [19] is 4.08%; in test [20], 3.33%.

On to `O=C1Nc2ccc(C(=O)c3ccco3)cc2C1=Cc1cc(Cl)c(O)c(Cl)c1`, for which the inhibition in [1] worked out at 7.03%; in [2] it was 2.19%; in [3], 12.1%; in test [4], 3.17%; in [5], 11.9%; in test [6], 0.85%. The inhibition in [7] is 6.32%; in test [8] it was 1.45%; in test [9] it was 9.07%; in test [10], 1.47%; in test [11] it was 12%; in [12] it was 1.08%. Further, the inhibition was determined as 5.11% in test [13]; 1.59% in [14]; 3.35% in [15]; 1.55% in test [16]; 2.25% in [17]; 4.48% in test [18]. For the same compound, the inhibition in [19] turned out to be 21.4%; in test [20], 3.01%.

Turning to `[O-][S+]1CCN(Cc2ccc(-c3ccc4ncnc(Nc5ccc(OCc6ccccc6)c(F)c5)c4c3)o2)CC1`, the inhibition in test [1] was 1.51%; in [2] it was 0.14%; in test [3], 0.33%; in [4] it was -0.15%; in test [5], -0.56%; in test [6], -0.51%. The inhibition was -0.78% in test [7]; 1.48% in [8]; 1.83% in test [9]; 0.96% in [10]; 0.29% in [11]; 1.32% in [12]. The inhibition is 0.95% in test [13]; 1.18% in test [14]; -1.29% in test [15]; 0.74% in test [16]; 2.23% in test [17]; 0.77% in [18]. In addition, the results for the inhibition in [19] and in [20] were -0.08% and 0.83%, respectively.

`Cc1ccc(NC(=O)c2ccnc(N3CCCC3)c2)cc1-c1ccc(C(=O)NCC2CC2)cc1`: the inhibition in test [1] came to 7.68%; in test [2], 5.19%; in test [3], 7.89%; in test [4], 3.15%; in test [5], 5.01%; in test [6], 2.42%. The inhibition in test [7] turned out to be 6.09%; in test [8] it was 3.89%; in test [9], 5.23%; in test [10], 2.53%; in test [11] it was 4.24%; in test [12], 5.73%. Further, the inhibition in [13] stood at 4.14%; in test [14], 2.67%; in test [15] it was 6.84%; in [16], 1.32%; in test [17], 1.99%; in test [18], 6.18%. The inhibition worked out at 7.1% in test [19] and 6.89% in test [20].

As to `CS(=O)(=O)Nc1ccc(N/C=C2\C(=O)Nc3ccccc32)cc1`, the inhibition in test [1] was 1.4%; in [2] it was -0.88%; in test [3], 1.99%; in test [4], 1.8%; in test [5], 9.64%; in test [6], 1.88%. Moreover, the inhibition in [7] stood at 9.89%; in test [8], 0.85%; in test [9], 13.8%; in test [10], 0.95%; in [11] it was 11%; in test [12], 0.01%. The inhibition in [13] was 12.3%; in [14], -2.1%; in [15], 1.93%; in test [16], -3.12%; in test [17], -0.79%; in [18], 0.57%. The inhibition in [19] was 12%; in test [20] it was -0.35%.
